Experimental data reported in the supplement of paper PMC12632987.
The full ranking holds about 2,300 sequences; the median of “median log2 fold change of GCK-ALFA target abundance (FLAG IP / Myc IP barcode read proportion)” is about 0.095, and the lowest 2% start at about -0.47. The entries come from a sample that favours the lowest values as a whole.

B1: LC3A_45_1977 (protein)
chain: MAEATLDVLVPRELAEAALEALKRGAERLLEERGPGVEVDLEALEESYRATRDEEEVLLTVRIRAPTRQEALDLADELVEELERELGRPVAAAISVEELP
B2: LC3A_59_2019 (protein)
chain: MEEIEEYREKLREAIDNIDEFVEIVREGLEKFKDDKEKVEALLEEVMEVIVEELGADPEEAEKVLKRMKEIFKTEKDKEKAIELVVDEIRDLLLLTPIEE
B3: LC3A_3_1859 (protein)
chain: MEEIKKEIIELLKSLGRSEEVIEAAERLANLLIERGYKEALETLLEELKKLKDVSDEILLAMFEDLIEALETEDLSEEELIERIEEEARIALNDQEIEEL
B4: LC3A_17_549 (protein)
chain: MEEIKKELEKLLKELEALVKELEKYDPEAAKKLKKKLKEAKKLLEEGKLKEAAETLAEAARELANKLDELEPKHGNEASVLAMEASGLELEAIGLLLKLE
B5: LC3A_3_1857 (protein)
chain: MEEIKKEILELLKKLGRSEETIKAAEELADALIKRGYKKALEKLLEELKKLKNASDELLLDMFKELLAALENEKLNEEELIKKIEEEAKIVKNEQEIIEL
B6: LC3A_147_450 (protein)
chain: VLYEITVDILFKNDPELAEEVEEEIKEIAEKYGGEVEVEREVEQETPTTTLYFVRVTIKFEDEEKALEAEQEISELLDETAKKHPEKFVGAMISIEKIEE
B7: LC3A_28_755 (protein)
chain: ADIEGTIKEAIERAKKAKEEGKEEVIEITVPAGATQADIDKVIEGMEEIAEINKDMKRTTILVNVEAGVAQENLDKLIDAGEEIEEKYPNVTVIFALDEE
B8: LC3A_28_1202 (protein)
chain: SATKAAADAALAEAKALLAAGEEGVVELVVEGKITEEETQYVIDKLEEIAELAAKSGKISIVLDISGEVPEEHQQKLIDKADELEKKYPNVNIIVALEER
B9: LC3A_3_1805 (protein)
chain: ADERIEALLEELRAAGASEETIAAAREVLTLLRERGYLEALETLIEGLRELLDAPDELRLDLLEDVLEYLETNDASEEEVTEFIKEEIRLARSESEIEEL
B10: LC3A_28_1235 (protein)
chain: NAVEKQIEAAKAEVEAAVAAGEEALVELTVTKETTEEDVEKIIKAMEEIAALAATLPALTIIIDVERGVKQEHIDKLADAADAIEAKYPNVTVIIALEEE
B11: LC3A_17_592 (protein)
chain: SEEIKKEIEELLKELKKLIKKMKELGIPEAKEIEKLLKEAEKALKEGDLKKAAELLAKAADLAADALEEKEEELGSEASVLEMEANGLELRAIGILLKLD
B12: LC3A_17_590 (protein)
chain: SEEIREELEELLKELKELIKEAKKLGIPEAKEVEKLLKEAEKALKEGKLREAAELLREAADLLADALEEIEEELGSKASVLEMEANGLALRAEGILLKLE
B13: LC3A_28_956 (protein)
chain: SALEEALKKAIEEAKKAAEKGEPAVITIKVPGDADEEDIEKVIEALREIAEILKDVKGAAIIVDVDGKVKQEHIDKIAEEAERIEKEYPNVTVIIALDEE
B14: LC3A_3_1793 (protein)
chain: AQARIDALLAELRAAGKSDETLAAVRAAATALADRGYEEALATFIEELRELIDAPDEILLDLAEEVLRLIEEEDLDEEELTERIKELAELARNEAEIIEL
B15: LC3A_free_8_2441 (protein)
chain: SNQELVDAALKLLDELEEEIEKKAKELGLDETDIGLLLLEVGSAISEVISLSDASPEEILKATKEDLEEIIKLAEEINKELAKIVKEKAEKILKELEKLL
B16: LC3A_28_693 (protein)
chain: SAIDKQIAAARAEADAAIAAGEEATLTITVTADTTQADVDRIMAAIEEIAARMAASAKLNIIIDVEAGVPQEHLDRLADFGDALAARYPNVNIIIALDED
B17: LC3A_free_39_2217 (protein)
chain: SMEEIEKLIKEIAEEGGIDYEYVKKKIEEIKEVAGLSDEQILELVKAILEAVKAGADAKEILERILKLAKELKEEGKSPEEIAKELLEEIEDFRNLIPLD
B18: LC3A_free_39_2214 (protein)
chain: SEEELEELIKEVAKESGLDYEYIKKKIEEIKEIAGLSLEQMKELVKAILEAVKAGADAEEILKRILALAKELKAAGKSPEEIAEALIEEAEDFRNLIPLD
B19: LC3A_free_39_2288 (protein)
chain: SMEELEKAVKRLAELLDKIEGVTEEEKQTILEAAKKSLETAKAILEALETIEKDGGDVAEAAKRIAAKIKELEAAGKSLEEMTEEIIALTKDLVNLIPID
B20: LC3A_3_1447 (protein)
chain: AEELREEALELLRERGASPETIAAAEELFDALIEKGYLEAMELVLEFLKEVKDASDEFLLETFKDLLELVLTSDDSPEEMKKKIEEELSAFRSELEIEEL
B21: LC3A_3_1892 (protein)
chain: LEERVEETVERLKEAGASEETIELFLEAAELLLERGYYEALETLIDEVEELIDLPDEILLDFLEEVLEVLETEDLSEEELIERIKELARLAKNEGEIEEL
B22: LC3A_3_1875 (protein)
chain: MDEKIEETIELLKEAGASEETIEKFEEVAELLKERGYEEALETLIEEVKKLAGTSDEILLDFLEEVLEVLKTKDLSEEELIEEIKRIARLALNEAEIIEL
B23: LC3A_3_1891 (protein)
chain: LEERIERTEELLREKGASEETIELFRKVMELLKARGYEEALKTLIEEVEELADLPDEILLDFLEEVLEVLETEDLSEEELIKKIKELARLARNEGEIIEL
B24: LC3A_28_685 (protein)
chain: SKTEEDLKKALEEAEEALKKGEPTVVRINVYGDVTEEELEKVLKALEEIAKILNKIPGSAIIVDIDADVDEEFEDKIIDKAEELEKKYPNVTIIIALEER
B25: LC3A_28_1013 (protein)
chain: MSIVEETKKKIEEALKEAEKGEDAYLEVEITSEATQEEVEEVLELIEKAAKEVSKLPNVKLYVVIYDDSNQENHQLIVDAADRIEEKYPNVHVIVAYDDE
B26: LC3A_45_1937 (protein)
chain: MYLATIDLIVPRELAEEALALAEEIARELEEENDGKVEVDLETLRESYEATRDEEDVLLVVKIYAETEELALDVADRLVDRLRAALGPRVAAIISVEEVP
B27: LC3A_free_46_2420 (protein)
chain: MTLDIDIDVLAKTEETAKAVAKELTKTLEDTAKELGVKVEIKVEIEKLEDGTYYVHIDATFTGVTEEQAQQIEDKVIDKVEELEKKYPEILGSIISSELE
B28: LC3A_free_26_2152 (protein)
chain: DIFIDLVELDKAIELLEKALKLLEEDKNASEELKKLVKEALKKAEEMTLESLEEAKKLVEEALKLLEKDKSLSEEKKKELKKLLEEALKLLEKNIEIAKS
B29: LC3A_28_1030 (protein)
chain: AALKAAAAAALAEARAQFEAGEEAVVTLDVGDVPTAEAKAVVTAFLAELRALSAEYGGRKVSVVINYDGDQATLDAIIDAAEAAEAEDPNLTVIIAYADN

Molecular target: MAP1LC3A, Q9H492
Assay: median log2 fold change of GCK-ALFA target abundance (FLAG IP / Myc IP barcode read proportion) (log2 ratio); each designed protein is fused to an ALFA-tag nanobody in HEK293 cells to bring the named protein to FLAG-tagged glucokinase (GCK); Myc marks an untargeted standard; higher = target protein stabilised (more abundant)
Conditions: target protein: 3xFLAG-MCP-GCK-ALFA reporter; HEK293 landing pad (RPLP)
Description: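 LABEL-seq trans screen in HEK293 landing-pad cells. Each de novo designed 100-aa effector handle, binding the indicated effector (E3 ligase, DUB or autophagy protein), is fused to a constant NbALFA target handle and induced with 2 ug/mL doxycycline. A FLAG-MCP-GCK-ALFA target and a Myc-MCP standard reporter were transfected, and after 48 h circRNA barcodes were recovered by anti-FLAG and anti-Myc IP and sequenced. The value is the median across barcodes (at least 3 per design) of log2(FLAG/Myc read-proportion ratio), with the two transfection replicates pooled. Negative values mean degradation and positive values mean stabilisation of the target.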

Going from B1 to B2, the “median log2 fold change” value falls from 0.107 to -0.514.

B3 and B4 are within 0.2 log units of each other in “median log2 fold change” value: 0.169 for the first, 0.207 for the second.

Compared with B5, B6 is lower in “median log2 fold change” value: 0.117 for the first, -0.716 for the second.

B7 and B8 are within 0.2 log units of each other in “median log2 fold change” value: -0.196 for the first, -0.206 for the second.

B9 and B10 are within 0.2 log units of each other in “median log2 fold change” value: -0.0069 for the first, 0.0727 for the second.

Going from B11 to B12, the “median log2 fold change” value rises from -0.636 to 0.0276.

Compared with B13, B14 is higher in “median log2 fold change” value: -0.0851 for the first, 0.139 for the second.

B15 and B16 are within 0.2 log units of each other in “median log2 fold change” value: 0.0457 for the first, 0.211 for the second.

Compared with B17, B18 is lower in “median log2 fold change” value: -0.012 for the first, -0.832 for the second.

B19 and B20 are within 0.2 log units of each other in “median log2 fold change” value: 0.326 for the first, 0.173 for the second.

First: B21
Second: B22
The “median log2 fold change” value of the first is lower: -0.691 for the first, 0.289 for the second.

Compared with B23, B24 is lower in “median log2 fold change” value: -0.0314 for the first, -0.264 for the second.

B25 and B26 are within 0.2 log units of each other in “median log2 fold change” value: -0.261 for the first, -0.359 for the second.

First: B27
Second: B28
The “median log2 fold change” value of the first is lower: -0.177 for the first, 0.192 for the second.

For B29, the “median log2 fold change” value was -0.268.
